Compound activity as filed in PubChem.
Hits are enriched below; roughly 2.8% of the tested compounds scored in any of these assays.
D3 ag: agonists of human D3 dopamine receptor. hit rate 0.58% among 410,000. P35462. max activation, %. AID 652048. D3R DiscoveRx beta-arrestin cells, luminescence, 90 min; in the data active = max activation above about 30%; also: 0% is about no effect
Target sequence (P35462 whole entry, looked up): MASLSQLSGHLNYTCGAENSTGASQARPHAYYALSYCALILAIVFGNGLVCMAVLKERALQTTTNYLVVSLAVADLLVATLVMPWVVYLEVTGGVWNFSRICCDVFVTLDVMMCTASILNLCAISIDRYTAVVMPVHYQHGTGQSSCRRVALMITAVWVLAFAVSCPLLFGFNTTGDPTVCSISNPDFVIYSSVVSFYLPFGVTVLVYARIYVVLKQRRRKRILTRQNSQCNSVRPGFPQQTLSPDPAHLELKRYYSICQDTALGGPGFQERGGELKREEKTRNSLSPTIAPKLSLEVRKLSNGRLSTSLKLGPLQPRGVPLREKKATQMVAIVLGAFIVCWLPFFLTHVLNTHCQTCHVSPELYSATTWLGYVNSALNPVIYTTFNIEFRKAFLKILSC
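Cells at 1500/well, incubated overnight, then treated with pinned compounds (dopamine as control) for 90 min at 37 degrees C. DiscoveRx reagent added for 30 - 60 minutes at room temperature; luminescence read.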
DRD3 antagonist: D3 dopamine receptor (human) antagonism; P35462; D3R cells, DiscoveRx beta-arrestin luminescence, antagonist mode; stronger effect = lower value; max response, negative = inhibition, %; hit rate 2.5% among 360,000; in the data active = max response below about -50%; inconclusive = no clear call, values can overlap the other calls; also: % is scaled to controls: 0 for no effect and ±100 for the full control effect
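Cells plated overnight at 1500 cells/well, then exposed to library compounds with dopamine controls for 90 minutes at 37 degrees C. DiscoveRx reagent added for 30–60 minutes at room temperature; luminescence read, quantitative HTS format.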
Giardia kill: Giardia lamblia killing. Giardia lamblia trophozoite viability. activity change, % at 7.66 µM, hits read low. hit rate 0.15% among 340,000; in the data active = activity change below about -80%; inconclusive = between about -30% and that limit;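 also: parasites exposed to compound for two days anaerobically before the ATP read; % is scaled to controls: 0 for no effect and ±100 for the full control effect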
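Trophozoites 100 cells/well + cpd; 48 hrs, 37 deg C, anaerobic. ATPLite 1-Step added, 15-30 min RT, luminescence read (ATP-based viability).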
B2AR arrestin: beta2AR (human) beta-arrestin recruitment activity; hit rate 0.02% among 330,000; beta-arrestin recruitment to beta2AR, cell-based reporter; Potency, µM (titrated, usually from 46.1 µM), without a hit: top-dose activation, usual class: activators; P07550; active = well fitted activation curve with a large enough effect; inconclusive = small, poorly fitted or top-dose-only effect;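 also: potency is read from the fitted curve at half-maximal effect; 0% = DMSO controls and full agonism = EC100 isoproterenol or metaproterenol; nearly all actives have a fitted effect of over 65% in size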
* marks the source's active call; other numbers are inactive results.

How did CCC(=O)Oc1ccc2c(c1)CC[C@@H]1[C@@H]2CC[C@]2(C)[C@@H](OC(=O)CC)CC[C@@H]12 do in these assays?
D3 ag: 6

How did O=C(Nc1ccccc1)c1ccc(CN2CCc3ccccc3C2)cc1 do in these assays?
D3 ag: -4; DRD3 antagonist: inconclusive; Giardia kill: 6; B2AR arrestin: 0%

How did c1cc(CNC2C3CC4CC(C3)CC2C4)ccn1 (stereo not drawn) do in these assays?
D3 ag: -16; DRD3 antagonist: -57*; Giardia kill: -22; B2AR arrestin: 0%

What do the screens show for `O=C(OCCN1CCCCC1)c1c[nH]c2ccccc12`?
D3 ag: 0; DRD3 antagonist: -57*; Giardia kill: -7; B2AR arrestin: 0%

What do the screens show for `CCOC(=O)CCN(Cc1ccccc1)S(=O)(=O)c1csc(C(N)=O)c1`?
D3 ag: 2; DRD3 antagonist: 4; Giardia kill: 50; B2AR arrestin: 0%

How did O=C1C2CCCCN2C(=O)N1CCCN1CCN(c2cccc(C(F)(F)F)c2)CC1 (stereo not drawn) do in these assays?
D3 ag: -14; DRD3 antagonist: -67*; Giardia kill: 1

What do the screens show for `COCCNc1nc2ccccc2n2cnnc12`?
D3 ag: 8; DRD3 antagonist: 19; Giardia kill: 10; B2AR arrestin: 0%

Results for COc1ccc(Br)cc1CNC(=O)c1cnc2sc(N3CCC(C)CC3)nn2c1=O ?
D3 ag: -17

Results for CCC(=O)NC(c1cccs1)c1cc([N+](=O)[O-])c2cccnc2c1O (stereo not drawn) ?
D3 ag: -23; DRD3 antagonist: -69*; Giardia kill: 10; B2AR arrestin: 1%

How did CCC1CCCCN1C(=O)c1sc(-n2nc(C)c(Cc3ccccc3)c2C)nc1C (stereo not drawn) do in these assays?
D3 ag: -13

What do the screens show for `COC(=O)c1ccccc1OCCCCN1CC(C)OC(C)C1` (stereo not drawn)?
D3 ag: 0; DRD3 antagonist: -29; Giardia kill: -8; B2AR arrestin: -1%

Results for CCN1C(=O)C(Cc2nc3ccccc3c(=O)n2-c2ccccc2)c2cc(Br)ccc21 (stereo not drawn) ?
D3 ag: -5

Results for CCC(=O)Nc1nc2ccccc2n1CCN(C)C ?
D3 ag: -1; DRD3 antagonist: -81*; Giardia kill: 27; B2AR arrestin: 0%

How did COc1cc(C(=O)OC(C)C(=O)NC2CCCCC2C)c([N+](=O)[O-])cc1OC (stereo not drawn) do in these assays?
D3 ag: 0; DRD3 antagonist: 1; Giardia kill: -1; B2AR arrestin: 0%

Results for COc1ccccc1Cc1c(-c2ccco2)nc2c(C)cc(Br)cn12 ?
D3 ag: -16; DRD3 antagonist: -92*

Results for Cc1cc(NC(=O)C2Oc3ccccc3OC2C)no1 (stereo not drawn) ?
D3 ag: 1; DRD3 antagonist: -138*; Giardia kill: -19; B2AR arrestin: 0%

What do the screens show for `O=C(C[n+]1cccc(CNC(=O)c2ccc(OC(F)F)cc2)c1)Nc1cc(C(F)(F)F)ccc1Cl`?
D3 ag: -24; DRD3 antagonist: -64*; Giardia kill: 14; B2AR arrestin: 0%

What do the screens show for `O=S(=O)(c1ccc(C(F)(F)F)cc1)N1CCN(c2nc(-c3ccccc3)nc3ccccc23)CC1`?
Giardia kill: 7

Results for COc1ccc(-c2cc(C(F)(F)F)n3nc(C(=O)Nc4ccccc4SC)cc3n2)cc1OC ?
D3 ag: -4

How did COC(=O)c1cc(-c2cc(OC)ccc2OC)nc2c1c(=O)n(C)c(=O)n2Cc1ccccc1 do in these assays?
D3 ag: -29; DRD3 antagonist: -79*; Giardia kill: 3; B2AR arrestin: 0%

Results for CCC(CC)C(=O)N(C)c1c(C)nc2c(OCc3cccc(Cl)c3)cccn12 ?
D3 ag: -3; DRD3 antagonist: -62*

What do the screens show for `C[C@@H]1[C@H]2[C@@H](O[C@@H]3O[C@H](CO)[C@@H](O)[C@H](O)[C@H]3O)OC=C(C(=O)O)[C@H]2C[C@@H]1O`?
D3 ag: 43*; DRD3 antagonist: -12; Giardia kill: inconclusive; B2AR arrestin: 0%

What do the screens show for `Cc1cccc(N2CCN(CCCNC(=O)Cn3ncc4c([nH]c5ccccc54)c3=O)CC2C)c1` (stereo not drawn)?
D3 ag: -15

How did O=C(Oc1ccc(Cl)c2cccnc12)c1ccco1 do in these assays?
D3 ag: -40; DRD3 antagonist: -138*; Giardia kill: -19; B2AR arrestin: inconclusive

Results for COc1ccccc1CNc1nc(NC(C)C)nc2cc(-c3ccccc3)sc12 ?
D3 ag: -19; DRD3 antagonist: -64*

What do the screens show for `CCc1cccc(OCCCCN(CC)CC)c1`?
D3 ag: -25; DRD3 antagonist: -73*; Giardia kill: -12; B2AR arrestin: 0%

What do the screens show for `COC(CNC(=O)c1ccc(N2CCCC2=O)cc1)OC`?
D3 ag: 1; DRD3 antagonist: -51*; Giardia kill: -1; B2AR arrestin: 0%

What do the screens show for `COc1ccc(CCNC(=O)c2cc3c(=O)n4cccc(C)c4nc3n2C)cc1`?
D3 ag: 3

Results for CCCCOc1ccccc1N1CCN(CCCN2C(=O)C3CCCN3C2=O)CC1 (stereo not drawn) ?
D3 ag: -17; DRD3 antagonist: -87*; Giardia kill: 5; B2AR arrestin: 0%

How did O=C(NC(c1ccc(Cl)cc1)c1cnccn1)C1CCN(CCCOc2ccccc2)CC1 (stereo not drawn) do in these assays?
D3 ag: -13; DRD3 antagonist: -84*

How did Cc1nn(-c2ccccc2)c2[nH]c(=O)c(CNCc3ccc4c(c3)OCO4)cc12 do in these assays?
D3 ag: 3; DRD3 antagonist: -65*; Giardia kill: 14; B2AR arrestin: 0%

What do the screens show for `O=C1CCCN1c1ccc(CNS(=O)(=O)c2ccc(F)cc2)cc1`?
D3 ag: 0; DRD3 antagonist: -57*; Giardia kill: 16; B2AR arrestin: -1%

Results for CCC[C@@H]1C[C@@H](C(=O)N[C@@H]([C@H]2O[C@H](SC)[C@H](O)[C@@H](O)[C@H]2O)[C@H](C)Cl)N(C)C1 ?
D3 ag: -13

What do the screens show for `O=C(Cn1sc2ccccc2c1=O)Nc1ccc(Br)cc1`?
D3 ag: -9; DRD3 antagonist: -28

Results for O=C(C1CCN(Cc2ccc(Cl)cc2)CC1)N1CCN(C(c2ccccc2)c2ccccc2)CC1 ?
D3 ag: -13; DRD3 antagonist: -27; Giardia kill: -22; B2AR arrestin: 0%

What do the screens show for `COc1ccccc1N1CCN(CC(O)COc2ccc3c(c2)CCC3)CC1` (stereo not drawn)?
D3 ag: -5; DRD3 antagonist: -67*; Giardia kill: -20; B2AR arrestin: 0%

Results for O=C(NCCN1CCc2ccccc2C1)C1CCN(S(=O)(=O)N2CCC3(CC2)OCCO3)CC1 ?
D3 ag: -31; DRD3 antagonist: -60*; Giardia kill: 19; B2AR arrestin: -1%

How did O=C(NC(c1ccc(F)cc1)c1ccc2ccccc2n1)C1CCN(Cc2cccc(C(F)(F)F)c2)CC1 (stereo not drawn) do in these assays?
D3 ag: -14; DRD3 antagonist: -81*

How did COCCNC(=O)c1ccc2nc(CCc3ccccc3)oc2c1 do in these assays?
D3 ag: 8
